Measured values: PubChem BioAssay
“And” between values parts separate entries of the source, which are not always exact repeats. Equal entries are not always repeated. The source made the active and inactive calls.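 Rule for the calls, unless noted: active = compounds whose cell count with miR-34 switched on is under 0.7 times the count with it off; inactive = the rest.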

Tests used:
[1] = sensitizers of A549 cells to miR-34 induction, primary screen, imaging, A549 dox-inducible miR-34, nuclei and caspase counts (AID 1347080); conditions: A549 miR-34 inducible, Hoechst nuclei count, 48 h
[2] = phospholipid biosynthesis inhibitors in animal cells, primary screen, cell-based, LOPAC library, screen 4 (AID 1347384; call rule not given here); conditions: phospholipid biosynthesis inhibition screen, at 10 µM
[3] = survival rescue of mitochondrial mutant cells in low glucose, primary screen, MELAS cybrids, Rieske KO mouse fibroblasts, CellTiter-Glo (AID 1508586;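 active = mean z-score across replicates of 1.96 or higher in either the MELAS or the Rieske mutant cell line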;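 note: z relative to plate mean and SD of compound and empty wells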)
[4] = viability rescue of complex I mutant cybrids, primary screen, cell-based, galactose medium, ATP luminescence (AID 1645843;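 active = z-score of at least 1.8 in each of two replicates, scored against plate mean and spread of sample wells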;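 note: positive z means more ATP and so rescue of galactose-driven cybrid death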); conditions: complex I mutant cybrid cells, 72 h, stronger effect = higher value
[5] = molecular target: Mitogen-activated protein kinase 7 (Homo sapiens) (UniProt Q13164); assay: ERK5 transactivation activators in reporter cells, primary screen, cell-based, HTS (AID 1508626;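 active = luciferase signal above three times the same-plate solvent-only control wells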;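 note: luciferase driven by Gal4-ERK5 fusion binding five Gal4 sites before minimal TATA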); conditions: HeLa Gal4-ERK5 transactivation, 18 h, at 5 µM, stronger effect = higher value
[6] = molecular target: NAD(+) hydrolase SARM1 (Homo sapiens) (UniProt Q6SZW1); assay: SARM1 TIR NADase inhibitors, cell lysate, NAD-Glo luminescence (AID 1508614;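 active = compound whose remaining NAD level is above about 45 nM, limit read from the data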;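 note: higher remaining NAD means stronger inhibition of SARM1 NADase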); conditions: SAM-TIR HEK293T lysate NADase, at 1 µM, stronger effect = higher value
[7] = stronger effect = lower value, cell number ratio, induced over uninduced
[8] = measured here: relative caspase fold change +Dox/-Dox
[9] = measured here: total cells with miR-34 induction, stronger effect = lower value
[10] = measured here: total cells without miR-34 induction
[11] = MELAS cybrid survival, CellTiter-Glo 48 h, stronger effect = higher value
[12] = Rieske KO mouse fibroblast survival, CellTiter-Glo 72 h

Sequence of Mitogen-activated protein kinase 7 (Homo sapiens) (Q13164 whole entry, looked up, the tested form may be a part): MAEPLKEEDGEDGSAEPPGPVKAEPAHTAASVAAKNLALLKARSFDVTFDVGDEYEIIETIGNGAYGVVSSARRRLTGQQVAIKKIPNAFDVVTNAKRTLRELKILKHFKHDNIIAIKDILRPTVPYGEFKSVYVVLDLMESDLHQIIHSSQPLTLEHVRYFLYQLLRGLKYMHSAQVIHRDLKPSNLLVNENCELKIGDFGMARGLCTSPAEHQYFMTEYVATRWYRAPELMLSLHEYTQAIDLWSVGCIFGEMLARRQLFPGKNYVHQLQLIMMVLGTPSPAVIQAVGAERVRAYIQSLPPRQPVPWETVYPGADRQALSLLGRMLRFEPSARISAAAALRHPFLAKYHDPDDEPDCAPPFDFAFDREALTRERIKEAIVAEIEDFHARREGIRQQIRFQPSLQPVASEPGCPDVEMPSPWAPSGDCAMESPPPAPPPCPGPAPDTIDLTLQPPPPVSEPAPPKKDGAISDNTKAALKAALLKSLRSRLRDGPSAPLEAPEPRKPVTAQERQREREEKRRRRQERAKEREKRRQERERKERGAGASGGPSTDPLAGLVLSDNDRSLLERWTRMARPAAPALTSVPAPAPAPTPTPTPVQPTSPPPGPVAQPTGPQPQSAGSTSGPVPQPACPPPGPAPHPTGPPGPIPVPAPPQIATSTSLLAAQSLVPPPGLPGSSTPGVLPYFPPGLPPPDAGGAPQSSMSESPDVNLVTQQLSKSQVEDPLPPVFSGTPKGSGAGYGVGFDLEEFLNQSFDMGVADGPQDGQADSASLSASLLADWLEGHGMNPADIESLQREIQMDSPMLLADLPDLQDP
Sequence of NAD(+) hydrolase SARM1 (Homo sapiens) (Q6SZW1 whole entry, looked up): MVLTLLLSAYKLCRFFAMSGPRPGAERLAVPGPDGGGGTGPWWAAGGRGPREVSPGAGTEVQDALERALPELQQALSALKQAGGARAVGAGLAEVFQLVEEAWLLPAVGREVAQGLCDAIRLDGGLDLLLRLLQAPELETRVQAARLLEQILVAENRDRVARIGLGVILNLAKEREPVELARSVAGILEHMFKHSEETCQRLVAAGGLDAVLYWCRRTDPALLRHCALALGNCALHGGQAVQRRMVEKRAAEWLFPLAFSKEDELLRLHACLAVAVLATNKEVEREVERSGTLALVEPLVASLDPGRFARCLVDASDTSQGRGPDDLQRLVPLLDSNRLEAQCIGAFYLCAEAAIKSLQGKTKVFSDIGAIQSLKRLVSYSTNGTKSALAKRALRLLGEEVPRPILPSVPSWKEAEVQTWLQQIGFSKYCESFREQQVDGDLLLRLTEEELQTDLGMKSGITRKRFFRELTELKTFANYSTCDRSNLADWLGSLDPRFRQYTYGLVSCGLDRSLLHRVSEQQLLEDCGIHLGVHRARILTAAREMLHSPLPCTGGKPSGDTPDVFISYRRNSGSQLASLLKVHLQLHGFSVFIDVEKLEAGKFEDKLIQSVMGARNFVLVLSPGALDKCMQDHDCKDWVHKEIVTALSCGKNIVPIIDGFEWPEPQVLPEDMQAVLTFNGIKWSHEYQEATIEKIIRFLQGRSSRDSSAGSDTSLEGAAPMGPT

| SMILES | fold change [1, 7] | fold change [1, 8] | cell count [1, 9] | cell count [1, 10] | outcome [2] | z-score [3, 11] | z-score [3, 12] | z-score [4] | luciferase signal [5] | remaining NAD [6] |
| --- | --- | --- | --- | --- | --- | --- | --- | --- | --- | --- |
| Cc1cccc(C)c1NC(=O)C(C)N (stereo unspecified) | 0.975 (inactive) and 0.939 (inactive) and 0.865 (inactive) | 0.988 and 0.663 and 1.75 | 10300 and 9450 and 9090 | 10600 and 10100 and 10500 | inactive | 0.748 (inactive) | 0.421 | 0.04 (inactive) and 0.79 (inactive) |  |  |
| Nc1c2c(nc3ccccc13)CCCC2O (stereo unspecified) | 0.95 (inactive) and 0.845 (inactive) and 0.969 (inactive) | 0.943 and 1.26 and 0.952 | 9940 and 8540 and 10300 | 10500 and 10100 and 10600 | inactive | 1.73 (inactive) and -0.394 (inactive) | 0.362 and -0.175 | 0.445 (inactive) and 0.48 (inactive) | 36 AU (inactive) |  |
| CCOC(=O)n1ccn(C)c1=S | 0.866 (inactive) and 0.865 (inactive) | 1.28 and 0.473 | 8700 and 8400 | 10100 and 9710 |  | -0.0629 (inactive) and 0.57 (inactive) | -0.122 and 0.0161 |  |  | 10 nM (inactive) |
| C[N+]1(CCCCC[N+]2(C)CCCC2)CCCC1 | 1.07 (inactive) and 0.91 (inactive) | 0.597 and 1.28 | 10400 and 8690 | 9650 and 9550 | inactive | 0.607 (inactive) | 0.539 | 0.235 (inactive) | 108 AU (inactive) |  |
| CCCCOc1ccc(OCCCN2CCOCC2)cc1 | 0.766 (inactive) and 0.863 (inactive) and 0.924 (inactive) | 1.42 and 1.47 and 3.29 | 7600 and 7830 and 11600 | 9930 and 9070 and 12500 |  | -0.0227 (inactive) and 0.258 (inactive) | -0.168 and -0.646 |  | 36 AU (inactive) | 10 nM (inactive) |
| O=C(CCCCC(=O)Nc1c(I)cc(I)c(C(=O)O)c1I)Nc1c(I)cc(I)c(C(=O)O)c1I | 0.893 (inactive) | 1.51 | 9730 | 10900 |  | 0.645 (inactive) | -0.141 |  | 44 AU (inactive) | 10 nM (inactive) |
| NCCCC(=O)O | 1.09 (inactive) | 1.86 | 10000 | 9160 | inactive |  |  | 0.26 (inactive) | 56 AU (inactive) | 10 nM (inactive) |
| C[C@]12C[C@H](O)[C@H]3[C@@H](CCC4=CC(=O)CC[C@@]43C)[C@@H]1CC[C@@H]2C(=O)CO | 0.955 (inactive) and 0.755 (inactive) and 0.815 (inactive) | 2.18 and 1.95 and 1.31 | 7560 and 6880 and 7400 | 7920 and 9120 and 9080 | inactive | 0.478 (inactive) and -0.124 (inactive) | -0.146 and 0.938 | -0.085 (inactive) and -0.065 (inactive) |  |  |
| Cc1nc2sccn2c(=O)c1CCN1CCC(=C(c2ccc(F)cc2)c2ccc(F)cc2)CC1 | 1.04 (inactive) and 0.919 (inactive) and 0.754 (inactive) | 0.73 and 0.904 and 7.37 | 8680 and 6720 and 10000 | 8330 and 7320 and 13300 | inactive |  |  | -1.37 (inactive) and -0.82 (inactive) | 152 AU (active) | 10 nM (inactive) |
| CC(N)CCCC(C)(C)O (stereo unspecified) | 0.926 (inactive) | 1.29 | 8630 | 9320 |  | 0.045 (inactive) | 0.396 |  | 160 AU (inactive) | 10 nM (inactive) |
